The values that follow come from PubChem BioAssay (NCI).

About 79,000 compounds went through this panel and 15% of them were active in at least one assay; those are over-represented in the sample as a whole. Values without a mark were called inactive. Calls of active or inactive are those of the source. Cut-off read from the data, not from the text of the source: active = growth inhibition above about 70%; inactive = the rest.

The nature of assay [1]: NCI Yeast Anticancer Drug Screen. Data for the rad50 strain (AID 155).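 Note: 0% = growth of vehicle-only cultures of the same strain.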 Particulars: S. cerevisiae rad50 strain growth inhibition; at 50.0 µM; stronger effect = higher value. The gist of the method: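 Genetically altered yeast (DNA repair pathway); compound treatment; growth inhibition vs vehicle ctrl.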
Assay [2] in a line: NCI Yeast Anticancer Drug Screen. Data for the mec2-1 strain (AID 157). Particulars: S. cerevisiae mec2-1 strain, at 50.0 µM, stronger effect = higher value. In a few lines:
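Yeast mec2-1 mutant treated with compound. Readout: growth inhibition vs vehicle controls.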

A short description of assay [3]: NCI Yeast Anticancer Drug Screen. Data for the sgs1 mgt1 strain (AID 161).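 Note: 0% = growth of cultures given vehicle only.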 The note with it: S. cerevisiae sgs1 mgt1 strain, at 50.0 µM, stronger effect = higher value. In a few lines:
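Inhibition of yeast growth, normalised to vehicle-treated controls, is reported for a strain bearing genetic alterations in DNA damage repair.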

A short description of assay [4]: NCI Yeast Anticancer Drug Screen. Data for the cln2 rad14 strain (AID 165).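 Note: 0% = growth equal to vehicle treated cultures.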 Particulars: S. cerevisiae cln2 rad14 strain, at 50.0 µM, stronger effect = higher value. In a few lines: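 cln2 rad14 yeast strain; compound exposure; growth inhibition read vs vehicle controls.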
The nature of assay [5]: NCI Yeast Anticancer Drug Screen. Data for the bub3 strain (AID 167). The note with it: S. cerevisiae bub3 mutant strain, at 50.0 µM, stronger effect = higher value. The gist of the method: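 Yeast carrying a defined mutation is treated with each compound, and growth is compared with that of vehicle-exposed cells to give inhibition.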
Assay [6] in a line: NCI Yeast Anticancer Drug Screen. Data for the mlh1 rad18 strain (AID 175). The note with it: S. cerevisiae mlh1 rad18 strain growth inhibition; at 50.0 µM; stronger effect = higher value. In a few lines: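 Yeast w/ defined DNA-repair lesions; compound exposure; growth vs vehicle controls → % inhibition.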

On to `CC[O-].CC[O-].COc1ccc(C(=O)[CH-]C(C)=O)cc1OC.COc1ccc(C(=O)[CH-]C(C)=O)cc1OC.[Ti+4]`, for which the growth inhibition in assay [1] was -17.4%; in assay [2], 18.5%; in assay [3], -2.7%; in assay [4] it was 9.85%; in assay [5], 29.9%; in assay [6] it was -10.3%.

Regarding `NC(=S)N/N=C\c1nccc2ccsc12`, the growth inhibition was 10.4% in assay [1]; -5.7% in assay [2]; -9.35% in assay [3]; -29.9% in assay [4]; -0.05% in assay [5]; 2.7% in assay [6].

On to `O=S(=O)(Cl)c1cccc2cc3ccccc3cc12`, for which the growth inhibition in assay [1] was 0.6%; in assay [2], -10.1%; in assay [3], 3.95%; in assay [4], -12.9%; in assay [5], 12.9%; in assay [6] it was -7.05%.

For `O=[N+]([O-])c1ccc(COP(=O)(O)OCc2ccc([N+](=O)[O-])cc2)cc1`, the growth inhibition in assay [1] was -1.5%; in assay [2], 10.9%; in assay [3], 13.1%; in assay [4] it was -9.55%; in assay [5] it was 11.2%; in assay [6] it was 15.4%.

On to `O=C(O)c1cc(Br)ccc1[N+](=O)[O-]`, for which the growth inhibition in assay [1] was -5.8%; in assay [2], -25.4%; in assay [3], 3.95%; in assay [4] it was 7.05%; in assay [5], -1.95%; in assay [6], -11%.

With `ClC1CC/C=C\CC/C=C/CCC1Cl` (stereo not drawn), the growth inhibition in assay [1] is 55.7%; in assay [2], 48.1%; in assay [3] it was 22.1%; in assay [4], 32%; in assay [5], 29.2%; in assay [6], 41.3%.

Turning to `COc1ccc2c(c1)C1=C(CC2)C(=O)OC1=O`, the growth inhibition is -0.9% in assay [1]; 11.7% in assay [2]; 28.5% in assay [3]; 2.8% in assay [4]; 5.05% in assay [5]; -4.85% in assay [6].

For the compound `CN(CC(=O)c1ccc(I)cc1)Cc1ccccc1`, the growth inhibition was 28.1% in assay [1]; -1.25% in assay [2]; 16.4% in assay [3]; -5.9% in assay [4]; 12.8% in assay [5]; 45.7% in assay [6].

Regarding `CCCCCC1CCC(OC(=O)NC)CC1` (stereo not drawn), the growth inhibition in assay [1] is 2%; in assay [2] it was 9.85%; in assay [3] it was -0.6%; in assay [4], -19.9%; in assay [5], 25.4%; in assay [6], -6.95%.

For `COc1cc2c(cc1OC)C(c1ccc([N+](=O)[O-])c(C)c1)=NCC2`, the growth inhibition in assay [1] is 28.1%; in assay [2], -15.7%; in assay [3] it was 39.5%; in assay [4] it was 15.3%; in assay [5], 19.4%; in assay [6] it was 0.25%.

`COc1cccc(CN2CCCN(Cc3cccc(OC)c3O)C2c2ccccc2)c1O`: the growth inhibition in assay [1] was 22.1%; in assay [2] it was 3.2%; in assay [3], 1.8%; in assay [4], -6.45%; in assay [5], 0.9%; in assay [6] it was 12.4%.

Regarding `COc1ccc(/C(=N\O)c2nccc3cc(OC)c(OC)cc23)cc1OC`, the growth inhibition was 35.8% in assay [1]; 14.2% in assay [2]; 27.9% in assay [3]; 9% in assay [4]; -2.95% in assay [5]; 18.4% in assay [6].

As to `CCC(=O)C(CCN(C)C)c1ccccc1` (stereo not drawn), the growth inhibition is -10.4% in assay [1]; -0.85% in assay [2]; 9.9% in assay [3]; -22.6% in assay [4]; -11.1% in assay [5]; -7.9% in assay [6].

For the compound `O=C1CSC(=S)N1c1ccco1`, the growth inhibition was 3.4% in assay [1]; -20.1% in assay [2]; 17.9% in assay [3]; 20.7% in assay [4]; -13.1% in assay [5]; 2.85% in assay [6].

Take `O=C(O)c1ccc(OCCOc2ccccc2)c(Cl)c1`: the growth inhibition is 31% in assay [1]; 74.8% (active) in assay [2]; 61.3% in assay [3]; 40.2% in assay [4]; 63.6% in assay [5]; 61% in assay [6].

On to `C=C1C(C)C2C(Cc3ccccc3)NC(=O)C23OC(=O)/C=C\CC(=O)CCC(C)C/C=C/C3C1O` (stereo not drawn), for which the growth inhibition in assay [1] is 91.4% (active); in assay [2] it was 93.2% (active); in assay [3], 93% (active); in assay [4] it was 90.8% (active); in assay [5], 90.8% (active); in assay [6], 91.2% (active).

As for `CCOCC(=O)N[C@H]1CCc2cc(OC)c(OC)c(OC)c2-c2ccc(SC)c(=O)cc21`, the growth inhibition in assay [1] is 10.7%; in assay [2], 26.9%; in assay [3], 12.2%; in assay [4], -53.6%; in assay [5], -8.3%; in assay [6], 47.1%.

Take `O=C(NC(=O)c1c(Cl)nc2sccn12)Nc1ccc(Cl)cc1`: the growth inhibition in assay [1] is -5.45%; in assay [2], -14.1%; in assay [3] it was -4.65%; in assay [4] it was 0.85%; in assay [5], -0.6%; in assay [6] it was -23.9%.

For the compound `C/C=C(/C)C(=O)OC12CC(C)C3(O)C(C=C(CO)C[C@]4(O)C(=O)C(C)=CC34)C1C2(C)C` (stereo partly drawn), the growth inhibition is 16.2% in assay [1]; 1.3% in assay [2]; -12.6% in assay [3]; -0.45% in assay [4]; 7.5% in assay [5]; 1.35% in assay [6].

`CC(C)CC(=O)NS(=O)(=O)c1ccccc1`: the growth inhibition in assay [1] is -6.15%; in assay [2], 5.05%; in assay [3], -3.05%; in assay [4], 5.2%; in assay [5] it was -17.4%; in assay [6] it was -22.2%.

Take `COc1ccc(C(C)(C)c2ccccc2)cc1`: the growth inhibition in assay [1] was -20.1%; in assay [2], -45.1%; in assay [3], -13.4%; in assay [4], -19.9%; in assay [5], -24.6%; in assay [6] it was -18.6%.

Consider `NC(Cc1cc(I)c(Oc2ccc(O)c(I)c2)c(I)c1)C(=O)O` (stereo not drawn), for which the growth inhibition in assay [1] was -5.1%; in assay [2], -1.35%; in assay [3] it was -9.5%; in assay [4], -27.5%; in assay [5], -30.5%; in assay [6] it was 33.4%.

In the case of `O=C(/C=C/c1ccc2c(c1)OCO2)C1CC1`, the growth inhibition is 6.45% in assay [1]; 11.1% in assay [2]; 28.2% in assay [3]; 8.25% in assay [4]; 27.7% in assay [5]; 16.9% in assay [6].

For `Cn1ccnc1SC(=O)C(Cl)(c1ccccc1)c1ccccc1`, the growth inhibition in assay [1] is -13.2%; in assay [2], 5.85%; in assay [3] it was -0.8%; in assay [4], -18.4%; in assay [5] it was 0.35%; in assay [6], 5.45%.

For `CCC(=O)c1c2c(cc3ccccc13)CCCC2`, the growth inhibition in assay [1] was 11.7%; in assay [2] it was -10.7%; in assay [3] it was 7.3%; in assay [4] it was 3.85%; in assay [5] it was 38.2%; in assay [6], 34%.

For `CN=C1c2ccccc2C(=O)c2c1c(O)n(C)c2O`, the growth inhibition is 3.05% in assay [1]; -8.45% in assay [2]; 0.9% in assay [3]; 1.4% in assay [4]; -2.75% in assay [5]; -1% in assay [6].

Consider `O=C1CCCC2=C1CC1=C(CCCC1=O)N2c1cccc2ccccc12`, for which the growth inhibition in assay [1] is 7.7%; in assay [2] it was -16%; in assay [3], 12.7%; in assay [4], 9.85%; in assay [5], 21.8%; in assay [6], 28.1%.

For the compound `O=C1CCCC2=C1C(c1ccccc1)/C(=N/O)O2` (stereo not drawn), the growth inhibition in assay [1] is 14.6%; in assay [2], -11.2%; in assay [3], -4.45%; in assay [4], -12.1%; in assay [5], 8%; in assay [6] it was 16.1%.

As to `NC(=S)C(=S)NCCO`, the growth inhibition is 19.2% in assay [1]; 1.7% in assay [2]; -5.7% in assay [3]; -68.2% in assay [4]; -2.7% in assay [5]; -12.1% in assay [6].

`Nc1ccc(O)cc1`: the growth inhibition in assay [1] was 15.2%; in assay [2], 7.5%; in assay [3] it was 39%; in assay [4], 9.35%; in assay [5] it was 3.45%; in assay [6], 14.9%.

As to `Cc1ccc(S(=O)(=O)NN=C2CCS(=O)CC2)cc1` (stereo not drawn), the growth inhibition in assay [1] is -19.6%; in assay [2], 10.7%; in assay [3] it was 7.6%; in assay [4] it was -32.4%; in assay [5] it was -10.5%; in assay [6], -28.5%.

Regarding `CN(C)c1ccc(/C=C(\NC(=O)c2ccccc2)C(=O)NC(CC(=O)O)C(=O)O)cc1` (stereo not drawn), the growth inhibition is 10.2% in assay [1]; 1.45% in assay [2]; 17.9% in assay [3]; 7% in assay [4]; -0.25% in assay [5]; -0.55% in assay [6].

Consider `NC(CSC(c1ccccc1)(c1ccccc1)c1ccccc1)C(=O)OC(c1ccccc1)c1ccccc1` (stereo not drawn), for which the growth inhibition in assay [1] is 19.3%; in assay [2], -7%; in assay [3], 29.6%; in assay [4] it was -44.5%; in assay [5] it was -18.7%; in assay [6] it was 22.2%.

For `O=C(O)CCC(=O)Nc1ccc(S(=O)(=O)Nc2nccs2)cc1`, the growth inhibition in assay [1] was -18%; in assay [2], -36.2%; in assay [3] it was -16.5%; in assay [4], -17.9%; in assay [5], -18.3%; in assay [6], -14.6%.

Regarding `C[N+]1(C)CCC(c2ccccc2)(c2ccccc2)/C(=C2/C(=O)C(c3ccccc3)(c3ccccc3)CC[N+]2(C)C)C1`, the growth inhibition in assay [1] was -4.55%; in assay [2] it was -7.9%; in assay [3] it was 0.75%; in assay [4] it was 35%; in assay [5] it was -32%; in assay [6] it was -20.8%.

On to `CNCC(SC)c1ccc(O)c(O)c1` (stereo not drawn), for which the growth inhibition is -9.8% in assay [1]; -14.8% in assay [2]; -20.4% in assay [3]; -15.7% in assay [4]; -31% in assay [5]; -2.6% in assay [6].

Regarding `Cc1[nH]c2ccc(-c3ccccc3)cc2c1CC(=O)O`, the growth inhibition is 51.5% in assay [1]; -22.8% in assay [2]; 47.7% in assay [3]; -5.85% in assay [4]; 3.35% in assay [5]; 53.9% in assay [6].

Take `COc1cc2c(cc1OC)C(=O)C(C1CCCCC1)NC2` (stereo not drawn): the growth inhibition in assay [1] is 20.7%; in assay [2], 9.85%; in assay [3] it was 8.9%; in assay [4], 0.45%; in assay [5], 16.1%; in assay [6], 30.4%.
